For 26 compounds, inhibition results are on record in PubChem BioAssay AID652010 (The Scripps Research Institute Molecular Screening Center, 2013).

The whole screen tested about 370,000 compounds, of which about 4,100 (1.1%) were called active. Many of the other results were omitted from the sample, so actives are more common in it than they were. Unmarked numbers belong to inactive results.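 How the source made its calls: active means inhibition above the mean over all tested compounds plus 3 SD (cut at about 3.6% in these data); inactive means the rest.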

A short description of the assay: DAX1 (NR0B1) inhibitors on StAR promoter, primary screen, cell-based, luminescence, SF-1 (NR5A1), full-length DAX-1 (AID 652010).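 Further: 0% = DAX-1 cells with DMSO and 100% = cells lacking DAX-1 with DMSO.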 The note with it: HEK293T StAR-luciferase reporter, SF-1/DAX-1 repression relief; at 6.8 µM; hits give high values.
For the compound `CC(=O)c1ccc(NC(=O)c2cc(-c3cccs3)on2)cc1`, the inhibition was 0.84%.

On to `COC1=C[C@H](C(=O)NCCNC(C)=O)[C@H](C)[C@@H](c2ccccc2)CC1=O`, for which the inhibition is 0.48%.

As for `O=C(CCCCCN1C(=O)C2C3C=CC(C3)C2C1=O)Nc1ccccc1` (stereo unspecified), the inhibition was 1.39%.

As to `O=C(NCc1ccc(F)cc1)c1cc(C2CCCCN2C(=O)c2ccccn2)on1` (stereo unspecified), the inhibition was -1.23%.

For `O=C(N[C@H](Cc1ccccc1)C(=O)N1CCCN(Cc2cccs2)CC1)[C@H]1O[C@@H](n2ccc(=O)[nH]c2=O)[C@H](O)[C@@H]1O`, the inhibition is 1.64%.

For the compound `O=c1c2cc([N+](=O)[O-])ccc2nc2n1CCC2`, the inhibition was 0.07%.

Consider `O=C(Nc1cc(F)ccc1F)c1ccc2c(=O)n3c(nc2c1)CCC3`, for which the inhibition was 3.87% (active).

As to `CC(C)CNC(=O)OCc1cn(Cc2ccc(F)cc2)nn1`, the inhibition is -0.13%.

As to `Cc1cccc(NC(=O)/C=C/c2ccc3c(c2)OCO3)n1`, the inhibition is 5.26% (active).

With `O=C(CCSc1ccccc1)N1CCN(c2ccccc2F)CC1`, the inhibition was 3.74% (active).

Consider `Cc1ccnc(NC(=O)Cn2ccc([N+](=O)[O-])n2)c1`, for which the inhibition is 0.11%.

With `Cc1ccc(NC(=O)c2cnc(SCC(=O)NCC3CCCO3)n(C)c2=O)cc1` (stereo unspecified), the inhibition was 3.81% (active).

Consider `NC1=NN(c2cccc(C(=O)O)c2)C(=O)C1`, for which the inhibition is -0.57%.

With `O=C(Cn1[nH]c(=O)c2ccccc2c1=O)Nc1cccc(-c2nnc3n2CCCCC3)c1`, the inhibition is -0.2%.

For `O=C(N1CCOCC1)N1CC[C@H]2[C@H](CCCN2Cc2ccc(F)cc2)C1`, the inhibition was 0.58%.

As to `O=S(=O)(c1ccccc1)N1CCC(c2nc3ccccc3o2)CC1`, the inhibition is -0.48%.

Take `CCCc1cc(C(=O)Nc2ccc(Cl)cn2)cs1`: the inhibition was 16.1% (active).

On to `COC(=O)C[C@@H]1CC[C@@H]2[C@H](COc3ccc(NC(=O)c4cccc(F)c4)cc3C(=O)N2C)O1`, for which the inhibition is 0.44%.

For `Cc1nn(Cc2ccc(Cl)c(Cl)c2)c(C)c1NC(=O)c1cc(C2CC2)on1`, the inhibition is -1.2%.

`CCC(=O)Nc1ccc2c(c1)C(=O)N(C)[C@H]1CC[C@H](CC(=O)NCCOC)O[C@@H]1CO2`: the inhibition is 0.92%.

In the case of `CCc1ccccc1NC(=O)CSc1nnc(-c2cccs2)o1`, the inhibition was -1.18%.

`CN(Cc1ccccc1)C(=O)COC(=O)/C=C/c1ccc2c(c1)OCO2`: the inhibition is 0.06%.

`O=C(Nc1nonc1-c1ccc(Cl)cc1)c1ccco1`: the inhibition was -0.6%.

As to `CCN(CCCNC(=O)c1ccc2c(c1)NC(=O)CN2C)c1cccc(C)c1`, the inhibition was -0.89%.

As to `O=S(=O)(c1cccs1)N1CCCc2nc(-c3ccc(Br)cc3)ccc21`, the inhibition was 0.56%.

Take `O=C1CC[C@@H](COc2ccc3[nH]cc(-c4ccccc4)c3c2-c2ccccc2)N1`: the inhibition is -0.82%.
